Results: publication PMC4336329 (PLoS ONE, 2015)
Screen size: about 310,000 compounds; about 14,000 (4.5%) showed an effect of 50% or more. The effect is printed as a negative number. For the sample, strong results were picked, then their nearest neighbours and some compounds at random.

Target: human ether-à-go-go-related gene (hERG) potassium channel (human, UniProt Q12809)
Assay: primary screen, population patch clamp on CHO cells stably expressing hERG; higher = less effect of the substance
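Note: peak tail current of the secondary pulse compared with the same well before compound.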

Sequence of human ether-à-go-go-related gene (hERG) potassium channel (Q12809 whole entry, looked up): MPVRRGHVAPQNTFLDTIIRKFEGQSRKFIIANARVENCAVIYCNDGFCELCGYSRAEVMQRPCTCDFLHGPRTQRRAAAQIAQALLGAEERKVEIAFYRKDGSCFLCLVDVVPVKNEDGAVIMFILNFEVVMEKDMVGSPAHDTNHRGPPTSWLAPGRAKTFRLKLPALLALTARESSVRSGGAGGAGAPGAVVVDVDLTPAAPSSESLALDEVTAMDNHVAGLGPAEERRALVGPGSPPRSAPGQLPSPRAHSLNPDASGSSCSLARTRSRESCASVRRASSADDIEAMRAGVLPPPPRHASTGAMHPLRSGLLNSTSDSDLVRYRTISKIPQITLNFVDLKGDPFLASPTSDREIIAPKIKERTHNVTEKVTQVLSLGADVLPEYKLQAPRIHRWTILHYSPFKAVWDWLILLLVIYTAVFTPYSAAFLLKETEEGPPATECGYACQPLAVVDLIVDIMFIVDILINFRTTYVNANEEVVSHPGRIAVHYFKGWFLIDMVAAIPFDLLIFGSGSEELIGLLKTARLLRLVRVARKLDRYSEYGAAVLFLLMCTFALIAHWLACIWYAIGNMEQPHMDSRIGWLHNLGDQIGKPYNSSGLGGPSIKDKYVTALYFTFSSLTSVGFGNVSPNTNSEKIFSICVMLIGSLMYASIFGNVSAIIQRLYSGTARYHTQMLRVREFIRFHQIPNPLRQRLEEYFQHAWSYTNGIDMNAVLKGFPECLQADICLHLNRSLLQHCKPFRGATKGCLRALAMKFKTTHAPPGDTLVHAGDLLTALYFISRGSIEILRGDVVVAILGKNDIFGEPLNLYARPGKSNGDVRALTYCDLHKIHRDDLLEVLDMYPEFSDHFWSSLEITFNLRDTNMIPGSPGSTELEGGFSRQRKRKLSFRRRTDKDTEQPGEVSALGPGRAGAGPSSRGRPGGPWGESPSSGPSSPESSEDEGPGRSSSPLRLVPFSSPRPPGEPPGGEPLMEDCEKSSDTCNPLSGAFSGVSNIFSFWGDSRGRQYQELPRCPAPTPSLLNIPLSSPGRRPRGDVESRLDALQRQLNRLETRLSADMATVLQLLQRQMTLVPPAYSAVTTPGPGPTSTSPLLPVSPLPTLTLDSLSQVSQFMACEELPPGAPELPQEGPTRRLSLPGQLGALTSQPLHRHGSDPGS

| Compound | hERG current change (%, negative = inhibition) at 10uM [%] |
| --- | --- |
| O=C(NCCN1CCOCC1)c1ccc(CSCc2cccc(Cl)c2)o1 | -43.7 |
| Cc1ccc(NC(=O)C(CC(C)C)NC(=O)C2CCC(C)CC2)nc1 (centres unmarked) | -6.68 |
| O=C(Nc1ccc(F)cc1F)c1sccc1SCc1cccc(C(F)(F)F)c1 | -4.52 |
| COc1ccc(C(c2nnnn2C2CCCC2)N2CCN(C3CCCC3)CC2)cc1OC.Cl (centres unmarked) | -22.7 |
| O=C1CN(C(=O)c2cc3ccccc3oc2=O)C(c2ccc(F)cc2)c2cc(F)ccc2N1 (centres unmarked) | -32.1 |
| O=C(c1ccccc1C(=O)N1CCN(c2ccc(F)cc2)CC1)N1CCN(c2ccc(F)cc2)CC1 | -73.8 |
| COc1ccc(O)c2c(=O)c3c(OC)cc4c(c3oc12)C1C=COC1O4 (centres unmarked) | 4.03 |
| C#CC[N+](C)(C)CCCCCCCCC.[Br-] | -54.9 |
| CCOc1ncccc1C(=O)N(CC)CC(=O)NCc1ccc(Cl)cc1 | 1.69 |
| Cc1ccccc1C(=O)N1CCN(c2ccc([N+](=O)[O-])c(N3CCOCC3)c2)CC1 | -16.3 |
| Cc1ccc2c(c1)c1nc3ccccc3nc1n2C | 21.3 |
| O=C(C[n+]1cc(Br)cc2ccccc21)c1ccc(Cl)cc1.[Br-] | -49.8 |
| CN1CCC(N(C)CC(O)c2ccccc2)CC1.O=C(O)C(=O)O (centres unmarked) | -6.05 |
| CCOC(=O)C1(CCOc2ccccc2)CCN(Cc2cc(OC)c3c(c2)OCO3)CC1 | -72.1 |
| COc1ccc(CCNC(=O)CSc2ccc3nnc(CCNC(=O)c4ccccc4)n3n2)cc1OC | 6.1 |
| Nc1ccccc1-c1nnc2n1CCCCC2 | 25.8 |
| Cc1ccc(-c2c[n+](CC(=O)c3ccc(Br)cc3)c3n2CCCCC3)cc1.[Br-] | -61.4 |
| O=C(COc1ncnc2ccccc12)N1CCN(S(=O)(=O)c2ccc(Cl)cc2)CC1 | -9.26 |
| CC(=O)Nc1ccc(NC(=O)C(C)OC(=O)c2cccc(S(=O)(=O)N3CCCC3)c2)cc1 (centres unmarked) | 10.4 |
| CCN1CCN(Cc2nc3c(c(=O)[nH]c(=O)n3C)n2Cc2ccccc2Cl)CC1 | 14.8 |
| O=C(c1ccc2c(c1)OCO2)C1CCCN(Cc2c(F)cccc2Cl)C1 (centres unmarked) | -32.5 |
| COc1ccc(NC(=O)N2CCCC(c3nc(-c4ccc(OC)cc4)no3)C2)cc1 (centres unmarked) | -4.38 |

| Compound | hERG current change (%, negative = inhibition) at 10uM [%] |
| --- | --- |
| COc1cccc(CN2CCN(c3ncccn3)CC2)c1OC | -3.3 |
| CCOCCOC(=O)C1=C(C)NC(=O)NC1c1cc2c(cc1Br)OCO2 (centres unmarked) | -30.5 |
| Cc1ccc(-c2nn(-c3ccccc3)cc2CO)o1 | -0.28 |
| Cn1c(C(=O)N2CCN(c3nc4ccccc4s3)CC2)cc2sccc21 | -8.35 |
| Cl.O=C(Nc1cccc(C(F)(F)F)c1)c1cccnc1N1CCN(c2ccccc2)CC1 | 7.25 |
| CC(=O)c1cc(F)ccc1OCC(=O)N1CCN(c2ccc(F)cc2)CC1 | -58.2 |
| N#Cc1nc(COc2ccccc2)oc1NCCN1CCOCC1 | -11.3 |
| NS(=O)(=O)c1cccc(NC(=O)COC(=O)CCc2ccccc2)c1 | 17 |
| CN(CC(=O)Nc1ccccc1C(=O)N1CCCC1)S(=O)(=O)c1ccc(Cl)cc1 | -22.8 |
| CN(C)CCN(C(=O)c1ccc2c(c1)OCCO2)c1nc2c(Cl)cccc2s1.Cl | -59.3 |
| COC(=O)c1ccc(C[n+]2ccccc2)cc1.[Br-] | 17.3 |
| CCOC(=O)CSc1nc2c(sc3ccc([N+](=O)[O-])cc32)c(=O)n1Cc1ccco1 | -32.4 |
| CCCCc1c(O)nc(SCC(=O)N2CCOCC2)n(-c2ccccc2OC)c1=O | 7.27 |
| CCCCn1c(N)c(N(CCOC)C(=O)c2c(CC)noc2C)c(=O)[nH]c1=O | 19.9 |
| COc1cccc(C2=NOC(C(=O)N3CCN(C(=O)c4ccco4)CC3)C2)c1 (centres unmarked) | -40.1 |
| CC(NC(=O)COc1ccc([N+](=O)[O-])cc1)c1ccccc1 (centres unmarked) | -34.5 |
| CCCCN1C(N)=NC[C@@H]1Cc1ccccc1 | 0.376 |
| O=C(c1ccc2c(c1)OCO2)C1CCCN(Cc2ccccn2)C1 (centres unmarked) | -30.9 |
| O=C(COC(=O)c1cc(NS(=O)(=O)c2cccs2)ccc1O)Nc1ccc(F)c(F)c1F | 4.87 |
| c1ccc(Cc2nn3c(COc4ccccc4)nnc3s2)cc1 | 6.61 |
| CC1CN(CC(O)COc2ccc(C#N)cc2)CCN1CC(O)COc1ccc(C#N)cc1 (centres unmarked) | -77.2 |
| O=C(Nc1ccccc1F)c1ccc2c(c1)OCO2 | 15.7 |

| Compound | hERG current change (%, negative = inhibition) at 10uM [%] |
| --- | --- |
| CCOC(=O)N1CCC(NC(=O)c2ccc(CS(=O)(=O)c3ccc(OC)cc3)o2)CC1 | -33.4 |
| CNC[C@H](NC[C@@H](NCCCc1ccccc1)c1ccccc1)[C@H](C)O | 11.7 |
| Cc1ccc(S(=O)(=O)N2CCCCC2)cc1C(=O)NCCc1ccccc1 | 11.2 |
| CCN(CC)C(=N)/C(C#N)=N/Nc1ccc(C)cc1 | -56.6 |
| CC(=O)Nc1ccc(S(=O)(=O)N2CCC(N(C)CCC(C)C)CC2)cc1.Cl | -46.8 |
| CCOC(=O)c1ccc(NC2c3ccccc3C(=O)N2c2cccnc2)cc1 (centres unmarked) | -57 |
| Cc1cc(=O)[nH]c(SCC(=O)NCCC2=CCCCC2)n1 | 28.2 |
| CN(C(=O)CSc1nnc(Cc2ccccc2F)n1N)C1CCS(=O)(=O)C1 (centres unmarked) | 9.76 |
| O=C(CNC(=O)c1cccc(F)c1)OCC(=O)N1CCCc2ccccc21 | -0.321 |
| Cc1sc2nc(CSc3ncn[nH]3)[nH]c(=O)c2c1C | 33.7 |
| c1nc(N2CCCCC2)c2[nH]cnc2n1 | 9.4 |
| CCCN(CCC)C1Sc2ccc(C(=O)OC)cc2NC1=O (centres unmarked) | -9.31 |
| CCCN1C(=O)c2ccccc2NC1c1ccc(Cl)cc1 (centres unmarked) | -7.23 |
| Cn1c(=O)c2c(nc(SCC(=O)NCc3ccc4c(c3)OCO4)n2Cc2ccc(F)cc2)n(C)c1=O | -63.1 |
| O=C1NC(=O)C(CCc2ccncc2)(CCc2ccncc2)C(=O)N1CCc1ccc(F)cc1 | -68.5 |
| Cc1cc(C)[n+](Cc2ccccc2)cc1C(N)=O.[Cl-] | 16.6 |
| CC(C)n1c(=N)c(C(=O)NCCc2ccccc2)cc2c(=O)n3ccccc3nc21 | -75.1 |
| CC(C)(C)CN1CCC(n2nccc2NC(=O)c2ccccc2Cl)CC1 | -20.3 |
| Cc1cccc(C(=O)N2CCC(=O)N(C(COCc3ccc(Cl)cc3)Cc3ccccc3)CC2)c1 (centres unmarked) | -25.7 |
| Cn1nccc1C(=O)NC1CC(C)(C)Cc2c1cnn2-c1ccc(F)cc1 (centres unmarked) | -61.4 |
| COc1ccc(C(CNC(=O)c2ccc(Cl)s2)N2CCOCC2)cc1 (centres unmarked) | -18.2 |
| Cc1ccc2c(c1)c(/C=C/c1cc[n+](C)cc1)c(C)n2C.[I-] | -10.9 |

| Compound | hERG current change (%, negative = inhibition) at 10uM [%] |
| --- | --- |
| O=C(COc1ccccc1F)NC1CC1 | 0.681 |
| COc1cc2c(cc1OC)-c1cc(NC3CC3)nc(=O)n1CC2 | -24.8 |
| CCOC(=O)C1(Cc2ccccc2Cl)CCN(Cc2csc(C(C)=O)c2)CC1 | -12.3 |
| Cc1nc(/N=C(\N)NC(=O)NC2CCCCC2)nc2ccccc12 | -21 |
| CCOCc1nnc(NC(=O)C2CC(=O)N(CCc3ccc(F)cc3)C2)s1 (centres unmarked) | 5.97 |
| COc1ccc(-c2nc(N)n[nH]2)cc1OC | 18.9 |
| CC(C)c1nnc(NC(=O)c2nc(S(=O)(=O)Cc3ccccc3F)ncc2Cl)s1 | -5.79 |
| CCN(CC)CCN(Cc1cc2cc(C)ccc2[nH]c1=O)C(=S)Nc1ccccc1 | -50.6 |
| S=C1NC2(CCCCC2)Cc2ccccc21 | 12.4 |
| NC(=O)C1(N2CCCCC2)CCN(Cc2ccc(Br)cc2)CC1 | -51 |
| CC(Oc1ccccc1)C(=O)Nc1c2c(nn1-c1ccccc1)CS(=O)(=O)C2 (centres unmarked) | 18.2 |
| CCCc1ccc(-c2cc(C(=O)N/N=C/c3ccc([N+](=O)[O-])o3)c3ccccc3n2)cc1 | -1.61 |
| CCc1ccc(OCC(=O)Nc2ccc(S(=O)(=O)N3CCCC3)cc2)c(Br)c1 | -4.25 |
| NC(=O)CCn1c(C(=O)c2cccc([N+](=O)[O-])c2)c2ccccc2[n+]1[O-] | 4.25 |
| COc1ccc(CC(=O)Nc2c(C(=O)N3CCN(c4ccccc4)CC3)oc3ccccc23)cc1OC | -32.4 |
| COC(=O)C(C)N=Cc1ccccc1 (centres unmarked) | 12.9 |
| CC(C)CN1CCC(CNC(=O)CCc2nnc(Cc3c[nH]c4ccccc34)o2)CC1 | -1.27 |
| CCOC(=O)c1c(C)nc2c(C)cccn12 | -6.9 |
| O=C(NC1CCCCC1)c1cc([N+](=O)[O-])ccc1N1CCCC1 | -0.526 |
| CC(C)Cc1ccc(CN2CCCC(NC(=O)CSc3nncn3C)C2)cc1 (centres unmarked) | -23.7 |
